According to PubChem BioAssay (NCATS):
Active and inactive are the calls of the source. Calls follow the shape of the dose curve; as a rule, active = well fitted activation curve with a large enough effect; inconclusive = small, poorly fitted or top-dose-only effect; inactive = no such curve, though single readings can be large or run the other way.

molecular target: Cytochrome P450 3A4 (Homo sapiens) (UniProt P08684); assay: qHTS Assay for Activators of Cytochrome P450 3A4 (AID 885); settings: recombinant CYP3A4, Luciferin-PPXE luminescence, 60 min; series mostly up to 57.1 µM; also: nearly all actives have a fitted effect of over 65% in size
Summary of the method: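 Steps: enzyme/substrate mix dispensed; compound added, 10 min RT; NADPH regeneration solution added, 60 min RT; luciferin detection buffer stops reaction; 20 min later luminescence measured.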

Sequence of Cytochrome P450 3A4 (Homo sapiens) (P08684 whole entry, looked up): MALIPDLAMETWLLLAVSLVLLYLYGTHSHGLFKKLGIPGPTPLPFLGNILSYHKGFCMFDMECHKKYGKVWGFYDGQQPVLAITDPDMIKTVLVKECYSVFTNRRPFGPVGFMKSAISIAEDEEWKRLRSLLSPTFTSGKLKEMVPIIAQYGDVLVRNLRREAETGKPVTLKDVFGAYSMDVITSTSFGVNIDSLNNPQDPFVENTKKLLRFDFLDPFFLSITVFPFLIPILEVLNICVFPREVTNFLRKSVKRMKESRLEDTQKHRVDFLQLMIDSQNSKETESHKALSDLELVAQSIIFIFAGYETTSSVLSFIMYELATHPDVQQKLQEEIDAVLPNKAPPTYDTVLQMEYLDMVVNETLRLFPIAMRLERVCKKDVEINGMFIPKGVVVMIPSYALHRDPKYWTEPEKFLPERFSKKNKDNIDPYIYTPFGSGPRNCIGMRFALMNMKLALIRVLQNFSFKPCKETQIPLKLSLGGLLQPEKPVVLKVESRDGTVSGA

Activity change, positive = activation, inactive:
CO[C@H]1COC(=O)C/C=C\[C@H](C)[C@@H](NS(=O)(=O)c2ccc(C)cc2)COC(=O)CCC[C@@H]1C -92.6% [at 11.4 µM], CCCNC(=O)OC[C@@H]1O[C@H](CCO/N=C\C[C@H]2C=C[C@H](OC(C)=O)[C@@H](COC(C)=O)O2)C=C[C@@H]1Oc1ccc(OC)cc1 -95.4% [at 11.4 µM], COC(=O)NC(c1ccco1)C(C(C)=O)C(=O)OC (configuration not stated) -66.9% [at 11.4 µM], O=C(N/N=C1/C[C@@H](O)[C@@H](O)[C@@H]2[C@@H]3C(=O)N(Cc4ccc5c(c4)OCO5)C(=O)[C@H]3CC[C@@H]12)OCc1ccccc1 -74.6% [at 11.4 µM], C/C(CCC(=O)OC[C@@H]1O[C@H](C#Cc2ccccc2)C=C[C@@H]1Oc1ccc(C)cc1)=N/O[C@@H](C)CN1CCCCc2nc(C)c(C)cc21 -94.6% [at 11.4 µM]

Potency, inactive:
C=C1C(=O)OC2C[C@@]3(C)CCCC(=C)[C@@H]3CC12 (some centres not stated), Cc1c(C(=O)NC2CCCCC2)sc2nc3ccc(N)cc3n12, COC(=O)c1cccc(C23CC4(C2)[C@H](CN(Cc2cccnc2)[C@@H]4c2ccccc2)C3c2ccccc2)c1 (some centres not stated), COC(=O)c1ccc(C(NC(=O)OCc2ccccc2)/C(C)=C/[C@@H](C)C(=O)NCCN2CCOCC2)cc1 (some centres not stated), O=C1C=C(NCCO)C(=O)c2cnccc21, CCC1=C2CC[C@H]3C(=O)N(CC)C(=O)[C@H]3[C@H]2[C@@]2(C)C(=O)N(CC(=O)OC)C(=O)N2C1=O, N#Cc1ccc(C23CC4(C2)[C@H](CN(Cc2cccnc2)[C@@H]4c2ccccc2)C3c2ccc(C(F)(F)F)cc2)cc1 (some centres not stated)
